Measured values from PubChem BioAssay AID1159580 (chemical genetic matrix, 2015).
Where “and” joins values, the source holds several entries; their conditions need not be identical. Equal values may be shown once. Screen size: about 5,500 compounds; about 2,000 (36%) were called active. Inconclusive results (about 18%) are left out. No stated cut-off is given here; in the data, active means normalized growth mostly below about 0.91 (no sharp cut-off); inconclusive means no clear call, values can overlap the other calls; inactive means mostly above about 0.92. The list shows a part of the results.

Assay: chemical genetic growth profiling, strain panel (AID 1159580);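 further: tested at 20 µM; growth read once vehicle control cultures reached saturation at 30 °C; 1 = growth at the plate median or of vehicle wells; lower values mean less growth of the strain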
Conditions: S. cerevisiae deletion strains, growth OD

Measured: normalized growth

Nc1nc(N)c2nc(-c3ccccc3)c(N)nc2n1
inactive: locus YAL013W, strain DEP1, hits give low values 1 | locus YAL021C, strain ccr4, hits give low values 1.01 | locus YAL026C, strain drs2, hits give low values 1.01 | locus YAL030W, strain snc1, hits give low values 0.998 | locus YAL040C, strain CLN3, hits give low values 0.986 | locus YBL061C, strain skt5, hits give low values 1 | locus YBR009C, strain hhf1, hits give low values 0.969 | locus YBR021W, strain FUR4, hits give low values 1.01 | locus YBR023C, strain chs3, hits give low values 0.997 | locus YBR171W, strain sec66, hits give low values 1.01 | locus YBR229C, strain ROT2, hits give low values 1 | locus YBR231C, strain swc5, hits give low values 1 | locus YBR279W, strain paf1, hits give low values 0.994 | locus YCL011C, strain gbp2, hits give low values 0.992 | locus YCL016C, strain dcc1, hits give low values 0.999 | locus YCL029C, strain bik1, hits give low values 1.01 | locus YCL061C, strain MRC1 (second series), hits give low values 0.989 | locus YCL061C, strain MRC1, hits give low values 1.01 | locus YCL069W, strain vba3, hits give low values 1 | locus YCR088W, strain abp1, hits give low values 0.992 | locus YDL005C, strain med2, hits give low values 1.01 | locus YDL035C, strain GPR1, hits give low values 1.01 | locus YDL040C, strain nat1, hits give low values 1.01 | locus YDL074C, strain BRE1, hits give low values 0.973 | locus YDL101C, strain DUN1, hits give low values 1.01 | locus YDL134C, strain PPH21, hits give low values 1 | locus YDL185W, strain tfp1, hits give low values 1.01 | locus YDL192W, strain arf1, hits give low values 1.01 | locus YDR001C, strain nth1, hits give low values 1.02 | locus YDR069C, strain doa4, hits give low values 1 | locus YDR101C, strain arx1, hits give low values 0.999 | locus YDR137W, strain rgp1, hits give low values 1 | locus YDR150W, strain NUM1, hits give low values 0.987 and 0.981 | locus YDR159W, strain sac3, hits give low values 0.951 | locus YDR162C, strain NBP2, hits give low values 1.01 | locus YDR195W, strain ref2 1 | locus YDR297W, strain sur2, hits give low values 1 | locus YDR318W, strain mcm21, hits give low values 1 | locus YDR334W, strain swr1, hits give low values 1 | locus YDR335W, strain msn5, hits give low values 1 | locus YDR363W, strain ESC2, hits give low values 1 | locus YDR388W, hits give low values 1.01 | locus YDR392W, strain spt3, hits give low values 0.946 | locus YDR502C, strain sam2, hits give low values 1 | locus YEL003W, strain gim4, hits give low values 1.01 | locus YEL037C, strain rad23, hits give low values 0.997 | locus YEL061C, strain CIN8 (second series), hits give low values 1 | locus YEL061C, strain CIN8, hits give low values 1 | locus YER002W, strain NOP16, hits give low values 1 | locus YER015W, strain faa2, hits give low values 0.993 | locus YER016W, strain bim1, hits give low values 0.966 | locus YER110C, hits give low values 1.01 | locus YER111C, strain swi4, hits give low values 1.01 | locus YER155C, strain BEM2 (second series), hits give low values 0.957 | locus YER155C, strain BEM2, hits give low values 1.01 | locus YER167W, strain BCK2, hits give low values 1.01 | locus YFR010W, strain ubp6, hits give low values 1.02 | locus YGL078C, strain dbp3, hits give low values 1.01 | locus YGL086W, strain mad1, hits give low values 1 | locus YGL167C, strain pmr1, hits give low values 1.01 | locus YGL173C, strain kem1, hits give low values 1 | locus YGL227W, strain vid30, hits give low values 1.01 | locus YGL240W, strain doc1, hits give low values 1 | locus YGL248W, strain PDE1, hits give low values 0.999 | locus YGL253W, strain hxk2, hits give low values 0.99 | locus YGR078C, strain PAC10, hits give low values 0.996 and 0.977 | locus YGR135W, strain pre9, hits give low values 1.01 | locus YGR229C, strain SMI1, hits give low values 1.02 | locus YGR252W, strain gcn5, hits give low values 0.939 | locus YHR013C, strain ard1, hits give low values 0.978 | locus YHR027C, strain rpn1, hits give low values 1 | locus YHR030C, strain SLT2, hits give low values 0.999 and 0.991 | locus YHR079C, strain IRE1 (second series), hits give low values 1.02 | locus YHR079C, strain IRE1, hits give low values 0.975 | locus YHR094C, strain hxt1, hits give low values 1 | locus YHR129C, strain ARP1, hits give low values 0.993 | locus YHR142W, strain chs7, hits give low values 0.996 | locus YHR200W, strain rpn10, hits give low values 1.01 | locus YIL066C, strain RNR3, hits give low values 1 | locus YIL073C, strain SPO22, hits give low values 1.05 | locus YIL125W, strain kgd1, hits give low values 1.01 | locus YIR030C, strain dcg1, hits give low values 1.01 | locus YJL092W, strain hpr5, hits give low values 1.01 | locus YJL095W, strain BCK1 (second series), hits give low values 1.01 | locus YJL095W, strain BCK1, hits give low values 0.988 | locus YJL115W, strain asf1, hits give low values 1 | locus YJL129C, strain trk1, hits give low values 0.993 | locus YJL134W, strain LCB3, hits give low values 1 | locus YJL154C, strain vps35, hits give low values 0.992 | locus YJL164C, strain tpk1, hits give low values 0.981 | locus YJL166W, strain qcr8, hits give low values 1.02 | locus YJL168C, strain set2, hits give low values 1.01 | locus YJL187C, strain SWE1 (second series), hits give low values 1 | locus YJR043C, strain POL32, hits give low values 0.994 | locus YJR066W, strain TOR1, hits give low values 0.938
